Laboratory results reported in PubChem BioAssay (NCATS).
Results filed as inconclusive are left out. Entries that show only a call come without a potency. Activity calls are given as the source filed them. Calls come from the whole dose curve.

Assay: Primary qHTS for inhibitors of MERS-S pseudo-typed particle cell entry (AID 1479149); note: nearly all actives have a fitted effect of over 60% in size
Details: MERS-S pseudotyped particle entry, luciferase; series mostly up to 57.1 µM

Structure (SMILES) | Potency
CCN(CC)CC(=O)Nc1c(C)cccc1C | inactive
CCC(C(=O)OCCN1CCOC(c2ccccc2)C1C)c1ccccc1 (stereo unspecified) | inactive
N[C@H]1CN(c2c(F)cc3c(=O)c(C(=O)O)cn(C4C[C@@H]4F)c3c2Cl)CC12CC2 (stereo partly specified) | inactive
NC1=NCC2c3ccccc3Cc3ccccc3N12 (stereo unspecified) | inactive
Nc1ccc(S(=O)(=O)Nc2nccs2)cc1 | inactive
NCCNC(=O)c1ccc(Cl)cn1 | inactive
Cc1nc(C2CCCCC2)c(-c2ccc(S(N)(=O)=O)c(F)c2)o1 | inactive
CN1CCOC(c2ccccc2)c2ccccc2C1 (stereo unspecified) | inactive
CCOC(=O)[C@H](CCc1ccccc1)N[C@H]1CS[C@H](c2cccs2)CN(CC(=O)O)C1=O | inactive
CCOC(=O)n1ccn(C)c1=S | inactive
Nc1c2c(nc3ccccc13)CCCC2 | inactive
Nc1ccc(S(=O)(=O)Nc2cnc3ccccc3n2)cc1 | inactive
CC1(C)[C@@H]2CC[C@@]1(C)C(=O)C2 | inactive
CN(C)[C@@H]1C(=O)C(C(=O)NCN2CCCC2)=C(O)[C@@]2(O)C(=O)C3=C(O)c4c(O)cccc4[C@@](C)(O)C3C[C@@H]12 (stereo partly specified) | inactive
CCC(=O)O[C@]1(C(=O)COC)[C@@H](C)C[C@H]2[C@@H]3CCC4=CC(=O)C=C[C@]4(C)C3(F)[C@@H](O)C[C@@]21C (stereo partly specified) | inactive
O=C(O)COC(=O)Cc1ccccc1Nc1c(Cl)cccc1Cl | inactive
N#Cc1cc(NC(=O)C(=O)O)c(Cl)c(NC(=O)C(=O)O)c1 | inactive
Cc1ccc(O)cc1 | inactive
Cc1ccc(C(=O)Oc2ccc(C(O)CNC(C)(C)C)cc2OC(=O)c2ccc(C)cc2)cc1 (stereo unspecified) | inactive

Structure (SMILES) | Potency
CC1(C)O[C@@H]2C[C@H]3[C@@H]4C[C@H](F)C5=CC(=O)C=C[C@]5(C)[C@H]4[C@@H](O)C[C@]3(C)[C@]2(C(=O)CO)O1 | inactive
Cc1ccc(/C=N/n2c(-c3ccccc3)csc2=S)cc1 | inactive
CN(Cc1ccc(C(C)(C)C)cc1)Cc1cccc2ccccc12 | inactive
O=C(O)c1ccc(OCCCOc2ccc(C(=O)O)cc2)cc1 | inactive
C[N+](C)(C)CCCCCCCCCC[N+](C)(C)C | inactive
Cc1cc(=O)oc2cc(O)ccc12 | inactive
CCCCOc1ccc(OCCCN2CCOCC2)cc1 | inactive
O=C(Nc1ccc([N+](=O)[O-])cc1)Nc1ccc([N+](=O)[O-])cc1 | inactive
CCOc1cc(N)c(Cl)cc1C(=O)NCC1CN(Cc2ccc(F)cc2)CCO1 (stereo unspecified) | inactive
CCN(CC)CC(=O)Nc1c(C)cccc1C(=O)OC | inactive
Cc1ncc(CSSCc2cnc(C)c(O)c2CO)c(CO)c1O | inactive
CCn1cc(C(=O)O)c(=O)c2cc(F)c(N3CCNCC3)nc21 | inactive
COC(=O)C1=C(C)NC(COC(N)=O)=C(C(=O)OC(C)C)C1c1cccc(Cl)c1Cl (stereo unspecified) | inactive
CCC(=O)O[C@]1(C(=O)SCF)[C@H](C)C[C@H]2[C@@H]3C[C@H](F)C4=CC(=O)C=C[C@]4(C)[C@@]3(F)[C@@H](O)C[C@@]21C | inactive
CCNC(=O)NCCCOc1cccc(CN2CCCCC2)c1 | inactive
CCCc1nc(C)c2c(=O)[nH]c(-c3cc(S(=O)(=O)N4CCN(CC)CC4)ccc3OCC)nn12 | inactive
OCC(CO)N[C@H]1C[C@](O)(CO)[C@@H](O)[C@H](O)[C@H]1O | inactive
Cc1cccc(CN2CCN(C(c3ccccc3)c3ccc(Cl)cc3)CC2)c1 (stereo unspecified) | inactive
CCC(=O)O[C@]1(C(=O)CCl)[C@@H](C)C[C@H]2[C@@H]3CCC4=CC(=O)C=C[C@]4(C)[C@@]3(F)[C@@H](O)C[C@@]21C | inactive

Assay: Primary qHTS for Vero E6 cytotoxicity: counterscreen for inhibitors of SARS-S pseudo-typed particle cell entry (AID 1479150)
Details: cell viability; series mostly up to 57.1 µM

Structure (SMILES) | Potency
CCN(CC)CC(=O)Nc1c(C)cccc1C | inactive
CCC(C(=O)OCCN1CCOC(c2ccccc2)C1C)c1ccccc1 (stereo unspecified) | inactive
N[C@H]1CN(c2c(F)cc3c(=O)c(C(=O)O)cn(C4C[C@@H]4F)c3c2Cl)CC12CC2 (stereo partly specified) | inactive
NC1=NCC2c3ccccc3Cc3ccccc3N12 (stereo unspecified) | inactive
Nc1ccc(S(=O)(=O)Nc2nccs2)cc1 | inactive
NCCNC(=O)c1ccc(Cl)cn1 | inactive
Cc1nc(C2CCCCC2)c(-c2ccc(S(N)(=O)=O)c(F)c2)o1 | inactive
CN1CCOC(c2ccccc2)c2ccccc2C1 (stereo unspecified) | inactive
CCOC(=O)[C@H](CCc1ccccc1)N[C@H]1CS[C@H](c2cccs2)CN(CC(=O)O)C1=O | inactive
CCOC(=O)n1ccn(C)c1=S | inactive
Nc1c2c(nc3ccccc13)CCCC2 | inactive
Nc1ccc(S(=O)(=O)Nc2cnc3ccccc3n2)cc1 | inactive
CC1(C)[C@@H]2CC[C@@]1(C)C(=O)C2 | inactive
CN(C)[C@@H]1C(=O)C(C(=O)NCN2CCCC2)=C(O)[C@@]2(O)C(=O)C3=C(O)c4c(O)cccc4[C@@](C)(O)C3C[C@@H]12 (stereo partly specified) | inactive
CCC(=O)O[C@]1(C(=O)COC)[C@@H](C)C[C@H]2[C@@H]3CCC4=CC(=O)C=C[C@]4(C)C3(F)[C@@H](O)C[C@@]21C (stereo partly specified) | inactive
O=C(O)COC(=O)Cc1ccccc1Nc1c(Cl)cccc1Cl | inactive
N#Cc1cc(NC(=O)C(=O)O)c(Cl)c(NC(=O)C(=O)O)c1 | inactive
Cc1ccc(O)cc1 | inactive
Cc1ccc(C(=O)Oc2ccc(C(O)CNC(C)(C)C)cc2OC(=O)c2ccc(C)cc2)cc1 (stereo unspecified) | inactive

Structure (SMILES) | Potency
CC1(C)O[C@@H]2C[C@H]3[C@@H]4C[C@H](F)C5=CC(=O)C=C[C@]5(C)[C@H]4[C@@H](O)C[C@]3(C)[C@]2(C(=O)CO)O1 | inactive
Cc1ccc(/C=N/n2c(-c3ccccc3)csc2=S)cc1 | inactive
CN(Cc1ccc(C(C)(C)C)cc1)Cc1cccc2ccccc12 | inactive
O=C(O)c1ccc(OCCCOc2ccc(C(=O)O)cc2)cc1 | inactive
C[N+](C)(C)CCCCCCCCCC[N+](C)(C)C | inactive
Cc1cc(=O)oc2cc(O)ccc12 | inactive
CCCCOc1ccc(OCCCN2CCOCC2)cc1 | inactive
O=C(Nc1ccc([N+](=O)[O-])cc1)Nc1ccc([N+](=O)[O-])cc1 | inactive
CCOc1cc(N)c(Cl)cc1C(=O)NCC1CN(Cc2ccc(F)cc2)CCO1 (stereo unspecified) | inactive
CCN(CC)CC(=O)Nc1c(C)cccc1C(=O)OC | inactive
Cc1ncc(CSSCc2cnc(C)c(O)c2CO)c(CO)c1O | inactive
CCn1cc(C(=O)O)c(=O)c2cc(F)c(N3CCNCC3)nc21 | inactive
COC(=O)C1=C(C)NC(COC(N)=O)=C(C(=O)OC(C)C)C1c1cccc(Cl)c1Cl (stereo unspecified) | inactive
CCC(=O)O[C@]1(C(=O)SCF)[C@H](C)C[C@H]2[C@@H]3C[C@H](F)C4=CC(=O)C=C[C@]4(C)[C@@]3(F)[C@@H](O)C[C@@]21C | inactive
CCNC(=O)NCCCOc1cccc(CN2CCCCC2)c1 | inactive
CCCc1nc(C)c2c(=O)[nH]c(-c3cc(S(=O)(=O)N4CCN(CC)CC4)ccc3OCC)nn12 | inactive
OCC(CO)N[C@H]1C[C@](O)(CO)[C@@H](O)[C@H](O)[C@H]1O | inactive
Cc1cccc(CN2CCN(C(c3ccccc3)c3ccc(Cl)cc3)CC2)c1 (stereo unspecified) | inactive
CCC(=O)O[C@]1(C(=O)CCl)[C@@H](C)C[C@H]2[C@@H]3CCC4=CC(=O)C=C[C@]4(C)[C@@]3(F)[C@@H](O)C[C@@]21C | inactive
